Records with an inconclusive call do not appear. Activity calls are given as the source filed them. How the source made its calls: active means hit-call score of the fitted dose curve at least 0.9, where 1 is the maximum; inconclusive means response in the unintended direction; inactive means score below 0.9.

The nature of the first assay: TOX21_p53_BLA_p2_viability: Viability Assessment in the Tox21 HCT-116 p53 Agonism Beta-lactamase Assay, Phase 2 (AID 2283591).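 Further: compound exposure lasted 16 h at 37 °C; actives lower the ATP signal meaning cytotoxicity.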 The method in brief:
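Cytotoxicity readout: CellTiter-Glo ATP luminescence, 30 min at room temperature, after the beta-lactamase read. Cells were HCT116 exposed 16 h at 37C to compounds pin-transferred at 217-fold dilution from DMSO stocks.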
With `Fc1ccc(C(OCCN2CCN(CCCc3ccccc3)CC2)c2ccc(F)cc2)cc1`, the AC50 (in general, the concentration giving half of the maximal activity seen) was 33000 nM (active).
As to `C[C@@H](Cc1ccccc1)NCCC(c1ccccc1)c1ccccc1`, the result was inactive.
Regarding `CC(=O)CCC(C)=O`, the molecule was classed as inactive.
Take `CCCCc1c(C)nc(NCC)[nH]c1=O`: the call was inactive.
Take `NNC(=O)c1ccccc1`: the molecule was called inactive.
The same measure, in the same setting: then `CC(C)c1ccc(NC(=O)N(C)C)cc1`, with “inactive”.
Regarding `C[C@@H]1O[C@@H](O[C@@H]2C=C3CC[C@@H]4[C@H](CC[C@]5(C)[C@@H](c6ccc(=O)oc6)CC[C@]45O)[C@@]3(C)CC2)[C@H](O)[C@H](O)[C@H]1O`, the AC50 is 9.27 nM (active).
On to `CC(C)C[C@H]1C(=O)N2CCC[C@H]2[C@]2(O)O[C@](NC(=O)[C@@H]3C[C@@H]4c5cccc6[nH]cc(c56)C[C@H]4N(C)C3)(C(C)C)C(=O)N12`, for which the result was inactive.
As for `N#CC(C#N)=C(C#N)C#N`, the outcome was inactive.
For `Cc1nnc2n1-c1sc(CCC(=O)N3CCOCC3)cc1C(c1ccccc1Cl)=NC2`, the result was inactive.
Turning to `C[C@H]1CC[C@]2(NC1)O[C@H]1C[C@H]3[C@@H]4CC[C@H]5C[C@@H](O)CC[C@]5(C)[C@H]4CC[C@]3(C)[C@H]1[C@@H]2C`, the call was inactive.
Same read-out and setting: the entry for `N#C/C(N)=C(/N)C#N` is “inactive”; for `CNC(C)Cc1ccccc1OC` (stereo not given) it is “inactive”.
Turning to `NC(=O)CS(=O)C(c1ccccc1)c1ccccc1` (stereo not given), the molecule was classed as inactive.
On to `COc1ccc(OC)c([C@@H](O)[C@H](C)N)c1`, for which the call was inactive.
Turning to `CCCN(CC1CC1)c1c([N+](=O)[O-])cc(C(F)(F)F)cc1[N+](=O)[O-]`, the molecule was called inactive.
`CC1(C)C(/C=C(\Cl)C(F)(F)F)C1C(=O)OC(C#N)c1cccc(Oc2ccccc2)c1` (stereo not given): the molecule was called inactive.
Same read-out and setting: then `ClCc1ccccc1`, with “inactive”.
The same measure, in the same setting: then `CC1NCCOC1c1ccccc1` (stereo not given), with “inactive”.
Take `CC(Cc1ccccc1)NCc1ccccc1Cl` (stereo not given): the molecule was classed as inactive.
In the case of `COC(C)(C)CCCC(C)C/C=C/C(C)=C/C(=O)OC(C)C` (stereo not given), the call was inactive.
Still for that read-out and setting: the entry for `CCC1(c2ccccc2)C(=O)NC(=O)N(C(=O)c2ccccc2)C1=O` (stereo not given) is “inactive”.
Turning to `S=C=NCCc1ccccc1`, the result was inactive.
As to `O=[N+]([O-])O[C@H]1CO[C@H]2[C@@H]1OC[C@H]2O[N+](=O)[O-]`, the molecule was classed as inactive.
As for `Brc1ccc(Oc2cc(Br)c(Br)cc2Br)c(Br)c1`, the call was inactive.
Take `c1ccc(C2(N3CCCC3)CCCCC2)cc1`: the molecule was called inactive.
Still for that read-out and setting: the entry for `N#CCc1ccccc1` is “inactive”; for `F/C(COc1ccc2c(c1)[nH]c1ccccc12)=C1/CN2CCC1CC2` it is “inactive”; for `O=C(CCl)C(Cl)Cl` it is “inactive”.
As for `O=C(N/N=C/c1ccc([N+](=O)[O-])o1)c1cc([N+](=O)[O-])cc([N+](=O)[O-])c1O`, the result was inactive.
`O=C(OCCN1CCCCC1)C(O)(c1ccccc1)c1ccccc1`: the result was inactive.
For `CO[C@H]1[C@@H](O)C[C@H](O[C@H]2[C@@H](O)C[C@H](O[C@H]3[C@@H](O)C[C@H](O[C@H]4CC[C@@]5(C)[C@H](CC[C@@H]6[C@@H]5C[C@@H](O)[C@]5(C)[C@@H](C7=CC(=O)OC7)CC[C@]65O)C4)O[C@@H]3C)O[C@@H]2C)O[C@@H]1C`, the AC50 is 109 nM (active).
On to `CCOS(C)(=O)=O`, for which the outcome was inactive.
For `O=C(O)c1nn(Cc2ccc(Cl)cc2Cl)c2ccccc12`, the molecule was classed as inactive.
On to `C=CC(C)=O`, for which the outcome was inactive.
Regarding `O=CC=Cc1ccccc1`, the molecule was called inactive.
Same read-out and setting: the entry for `COc1ccc2c(c1OC)C(=O)O[C@@H]2[C@H]1c2cc3c(cc2CCN1C)OCO3` is “inactive”.
For `CC(=O)O[C@H]1C[C@H](O[C@H]2[C@@H](O)C[C@H](O[C@H]3[C@@H](O)C[C@H](OC4CC[C@@]5(C)[C@H](CC[C@@H]6[C@@H]5CC[C@]5(C)[C@@H](C7=CC(=O)OC7)CC[C@]65O)C4)O[C@@H]3C)O[C@@H]2C)O[C@H](C)[C@H]1O[C@@H]1O[C@H](CO)[C@@H](O)[C@H](O)[C@H]1O` (stereo not given in full), the half-maximal activity concentration (AC50) was 99.4 nM (active).
Regarding `CSCCCN=C=S`, the molecule was called inactive.
Turning to `C[C@]12CC[C@H]3[C@@H](CCC4=CC(=O)CC[C@@]43C)[C@@H]1CC[C@@H]2OC(=O)CCc1ccccc1`, the molecule was classed as inactive.

A short description of the next assay: TOX21_p53_BLA_p3_viability: Viability Assessment in the Tox21 HCT-116 p53 Agonism Beta-lactamase Assay, Phase 3 (AID 2283593).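 Further: cells exposed to compound for 16 h before reading.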 The method in brief:
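Cellular ATP was quantified by CellTiter-Glo luminescence, read after 30 min at room temperature. Beforehand, HCT116 cells (4000/well) received compound 5 h post-seeding, 217-fold diluted from DMSO, then incubated 16 h at 37C.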
On to `Fc1ccc(C(OCCN2CCN(CCCc3ccccc3)CC2)c2ccc(F)cc2)cc1`, for which the AC50 is 31000 nM (active).
Take `C[C@@H](Cc1ccccc1)NCCC(c1ccccc1)c1ccccc1`: the molecule was called inactive.
Consider `CC(=O)CCC(C)=O`, for which the molecule was called inactive.
As for `CCCCc1c(C)nc(NCC)[nH]c1=O`, the molecule was called inactive.
As for `NNC(=O)c1ccccc1`, the call was inactive.
On to `CC(C)c1ccc(NC(=O)N(C)C)cc1`, for which the molecule was called inactive.
As to `C[C@@H]1O[C@@H](O[C@@H]2C=C3CC[C@@H]4[C@H](CC[C@]5(C)[C@@H](c6ccc(=O)oc6)CC[C@]45O)[C@@]3(C)CC2)[C@H](O)[C@H](O)[C@H]1O`, the AC50 is 13.4 nM (active).
As to `CC(C)C[C@H]1C(=O)N2CCC[C@H]2[C@]2(O)O[C@](NC(=O)[C@@H]3C[C@@H]4c5cccc6[nH]cc(c56)C[C@H]4N(C)C3)(C(C)C)C(=O)N12`, the molecule was called inactive.
As to `N#CC(C#N)=C(C#N)C#N`, the molecule was classed as inactive.
Turning to `Cc1nnc2n1-c1sc(CCC(=O)N3CCOCC3)cc1C(c1ccccc1Cl)=NC2`, the call was inactive.
For the molecule `C[C@H]1CC[C@]2(NC1)O[C@H]1C[C@H]3[C@@H]4CC[C@H]5C[C@@H](O)CC[C@]5(C)[C@H]4CC[C@]3(C)[C@H]1[C@@H]2C`, the outcome was inactive.
Take `N#C/C(N)=C(/N)C#N`: the call was inactive.
For the molecule `CNC(C)Cc1ccccc1OC` (stereo not given), the result was inactive.
With `NC(=O)CS(=O)C(c1ccccc1)c1ccccc1` (stereo not given), the call was inactive.
In the case of `COc1ccc(OC)c([C@@H](O)[C@H](C)N)c1`, the call was inactive.
The same measure, in the same setting: then `CCCN(CC1CC1)c1c([N+](=O)[O-])cc(C(F)(F)F)cc1[N+](=O)[O-]`, with “inactive”.
With `CC1(C)C(/C=C(\Cl)C(F)(F)F)C1C(=O)OC(C#N)c1cccc(Oc2ccccc2)c1` (stereo not given), the molecule was called inactive.
For the molecule `ClCc1ccccc1`, the molecule was classed as inactive.
`CC1NCCOC1c1ccccc1` (stereo not given): the molecule was classed as inactive.
Regarding `CC(Cc1ccccc1)NCc1ccccc1Cl` (stereo not given), the molecule was classed as inactive.
With `COC(C)(C)CCCC(C)C/C=C/C(C)=C/C(=O)OC(C)C` (stereo not given), the molecule was classed as inactive.
The same measure, in the same setting: the entry for `CCC1(c2ccccc2)C(=O)NC(=O)N(C(=O)c2ccccc2)C1=O` (stereo not given) is “inactive”.
In the case of `S=C=NCCc1ccccc1`, the molecule was classed as inactive.
With `O=[N+]([O-])O[C@H]1CO[C@H]2[C@@H]1OC[C@H]2O[N+](=O)[O-]`, the outcome was inactive.
Still for that read-out and setting: the entry for `Brc1ccc(Oc2cc(Br)c(Br)cc2Br)c(Br)c1` is “inactive”.
As for `c1ccc(C2(N3CCCC3)CCCCC2)cc1`, the AC50 was 33100 nM (active).
For `N#CCc1ccccc1`, the result was inactive.
Same read-out and setting: the entry for `F/C(COc1ccc2c(c1)[nH]c1ccccc12)=C1/CN2CCC1CC2` is “inactive”; for `O=C(CCl)C(Cl)Cl` it is “inactive”.
Still for that read-out and setting: the entry for `O=C(N/N=C/c1ccc([N+](=O)[O-])o1)c1cc([N+](=O)[O-])cc([N+](=O)[O-])c1O` is “inactive”.
For the molecule `O=C(OCCN1CCCCC1)C(O)(c1ccccc1)c1ccccc1`, the AC50 was 42400 nM (active).
For `CO[C@H]1[C@@H](O)C[C@H](O[C@H]2[C@@H](O)C[C@H](O[C@H]3[C@@H](O)C[C@H](O[C@H]4CC[C@@]5(C)[C@H](CC[C@@H]6[C@@H]5C[C@@H](O)[C@]5(C)[C@@H](C7=CC(=O)OC7)CC[C@]65O)C4)O[C@@H]3C)O[C@@H]2C)O[C@@H]1C`, the AC50 was 101 nM (active).
Take `CCOS(C)(=O)=O`: the molecule was called inactive.
As for `O=C(O)c1nn(Cc2ccc(Cl)cc2Cl)c2ccccc12`, the outcome was inactive.
As to `C=CC(C)=O`, the molecule was called inactive.
As for `O=CC=Cc1ccccc1`, the molecule was called inactive.
Consider `COc1ccc2c(c1OC)C(=O)O[C@@H]2[C@H]1c2cc3c(cc2CCN1C)OCO3`, for which the outcome was inactive.
Regarding `CC(=O)O[C@H]1C[C@H](O[C@H]2[C@@H](O)C[C@H](O[C@H]3[C@@H](O)C[C@H](OC4CC[C@@]5(C)[C@H](CC[C@@H]6[C@@H]5CC[C@]5(C)[C@@H](C7=CC(=O)OC7)CC[C@]65O)C4)O[C@@H]3C)O[C@@H]2C)O[C@H](C)[C@H]1O[C@@H]1O[C@H](CO)[C@@H](O)[C@H](O)[C@H]1O` (stereo not given in full), the AC50 was 85.5 nM (active).
With `CSCCCN=C=S`, the result was inactive.
On the same count and under the same terms, the entry for `C[C@]12CC[C@H]3[C@@H](CCC4=CC(=O)CC[C@@]43C)[C@@H]1CC[C@@H]2OC(=O)CCc1ccccc1` is “inactive”.
